A short description of assay [1]: rapamycin-like changes in RPL19A-GFP expression – cell-based, S. cerevisiae, multiplex flow cytometry, primary screen (AID 1862; in the data active = percent of DMSO control GFP below about 86%;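 also: lower values mimic rapamycin by blocking the RPL19A rise seen in DMSO cells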). As to conditions: S. cerevisiae RPL19A-GFP strain, flow cytometry fluorescence, 3 h; at 10 µM; stronger effect = lower value. (In general: In flow cytometry, cells or beads pass a laser one at a time.)
A short description of assay [2]: TOR pathway GLN3 branch reporter MEP2-GFP changes – S. cerevisiae, multiplex flow cytometry, primary screen (AID 1867;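 active = GFP response, as percent of the DMSO control, above the screen-wide mean plus 3 SD, about 139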;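 also: median GFP channel fluorescence of barcode-gated MEP2-GFP cells measured by flow cytometry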). As to conditions: S. cerevisiae MEP2-GFP strain, 3 h, at 10 µM, stronger effect = higher value, 100% means same as DMSO wells.
A short description of assay [3]: TOR pathway RTG branch CIT2 reporter changes – S. cerevisiae, GFP fusion, multiplex flow cytometry, primary screen (AID 1870;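 active = percent response above a set limit, the screen-wide mean plus 3 SD, cut at about 130% in these data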;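 also: barcoded CIT2-GFP strain pooled with four other GFP strains with rapamycin as positive control; median GFP fluorescence per well over plate mean of DMSO wells so 100% = DMSO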). As to conditions: S. cerevisiae CIT2-GFP expression, 3 h, at 10 µM, stronger effect = higher value.
Assay [4] can be described thus: TOR pathway LAP4-GFP level changes – S. cerevisiae, multiplex flow cytometry, primary screen (AID 1873;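 active = GFP signal, as percent of the solvent control, above the screen mean plus 3 SD, about 149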). As to conditions: S. cerevisiae LAP4-GFP expression, 3 h, at 10 µM, stronger effect = higher value.
Assay [5] can be described thus: yeast AGP1-GFP level changes, GLN3 branch – cell-based, multiplex flow cytometry, S. cerevisiae, primary screen (AID 1887;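 active = GFP signal above the screen-wide mean plus 3 SD, that is over about 124.5% of the solvent control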;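 also: AGP1-GFP fusion strain of S. cerevisiae within a five-strain barcoded multiplex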). The settings on record: 3 h, at 10 µM, stronger effect = higher value.
A short description of assay [6]: reduced mouse 2C T cell binding to pMHC/ICAM-1 vesicles – MLPCN validation set, flow cytometry, LFA-1/ICAM-1 modulator project, pilot screen (AID 2523;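 active = response below a set limit, under 55% cells CD8-positive and vesicle-bound, and CD8 cells' 90th-percentile brightness under 279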;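 as to vesicle binding response: mean PE anti-B7-1 fluorescence of CD8+ cells relative to row control; 100% = QL9-loaded vesicles with DMSO vehicle in the same plate row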). The settings on record: 2C mouse CD8+ T cells, at 7 µM, stronger effect = lower value; double positive events: measured here: CD8+/vesicle+ event percentage.
The target of assay [7] is Integrin beta-1 (Homo sapiens) + Integrin alpha-4 (Homo sapiens) (UniProt P13612+P05556). The assay can be described thus: alpha4beta1 integrin LIBS antibody binding reduction – U937 cells, HUTS-21 mAb, flow cytometry, validation set, VLA-4 allosteric modulator project, pilot screen (AID 2674;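 active = inhibition above 50%, about 3 SD of the validation set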;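 also: antibody binding induced by the VLA-4 ligand LDV present at three times its Kd; 0% = LDV ligand with antibody and no compound and 100% = antibody without LDV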). The settings on record: HUTS-21 LIBS mAb binding, at 6.7 µM, stronger effect = higher value, binding induced by LDV ligand.
Integrin beta-1 (Homo sapiens) + Integrin alpha-4 (Homo sapiens), sequence (P05556 whole entry, looked up): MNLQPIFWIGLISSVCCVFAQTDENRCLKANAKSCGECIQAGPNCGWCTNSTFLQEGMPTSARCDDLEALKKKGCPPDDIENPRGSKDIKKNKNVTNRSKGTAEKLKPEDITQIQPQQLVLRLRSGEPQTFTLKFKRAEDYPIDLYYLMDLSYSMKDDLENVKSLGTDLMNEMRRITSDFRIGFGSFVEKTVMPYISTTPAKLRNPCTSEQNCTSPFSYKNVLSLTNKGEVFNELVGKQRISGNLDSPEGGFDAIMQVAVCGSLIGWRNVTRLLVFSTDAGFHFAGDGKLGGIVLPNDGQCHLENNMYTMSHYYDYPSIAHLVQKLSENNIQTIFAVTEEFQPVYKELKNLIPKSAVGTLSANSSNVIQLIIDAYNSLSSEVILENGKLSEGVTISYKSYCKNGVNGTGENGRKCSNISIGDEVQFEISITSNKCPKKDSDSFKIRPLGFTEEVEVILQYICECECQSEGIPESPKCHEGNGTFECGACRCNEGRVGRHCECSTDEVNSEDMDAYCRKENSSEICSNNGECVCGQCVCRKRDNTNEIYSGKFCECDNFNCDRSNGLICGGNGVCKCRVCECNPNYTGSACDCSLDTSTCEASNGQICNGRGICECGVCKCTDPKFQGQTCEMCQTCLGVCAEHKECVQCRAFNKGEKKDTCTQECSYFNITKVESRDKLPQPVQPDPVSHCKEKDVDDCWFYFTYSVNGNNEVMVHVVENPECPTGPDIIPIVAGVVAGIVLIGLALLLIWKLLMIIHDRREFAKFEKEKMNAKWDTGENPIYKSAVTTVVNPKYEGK
Integrin beta-1 (Homo sapiens) + Integrin alpha-4 (Homo sapiens), sequence (P13612 whole entry, looked up): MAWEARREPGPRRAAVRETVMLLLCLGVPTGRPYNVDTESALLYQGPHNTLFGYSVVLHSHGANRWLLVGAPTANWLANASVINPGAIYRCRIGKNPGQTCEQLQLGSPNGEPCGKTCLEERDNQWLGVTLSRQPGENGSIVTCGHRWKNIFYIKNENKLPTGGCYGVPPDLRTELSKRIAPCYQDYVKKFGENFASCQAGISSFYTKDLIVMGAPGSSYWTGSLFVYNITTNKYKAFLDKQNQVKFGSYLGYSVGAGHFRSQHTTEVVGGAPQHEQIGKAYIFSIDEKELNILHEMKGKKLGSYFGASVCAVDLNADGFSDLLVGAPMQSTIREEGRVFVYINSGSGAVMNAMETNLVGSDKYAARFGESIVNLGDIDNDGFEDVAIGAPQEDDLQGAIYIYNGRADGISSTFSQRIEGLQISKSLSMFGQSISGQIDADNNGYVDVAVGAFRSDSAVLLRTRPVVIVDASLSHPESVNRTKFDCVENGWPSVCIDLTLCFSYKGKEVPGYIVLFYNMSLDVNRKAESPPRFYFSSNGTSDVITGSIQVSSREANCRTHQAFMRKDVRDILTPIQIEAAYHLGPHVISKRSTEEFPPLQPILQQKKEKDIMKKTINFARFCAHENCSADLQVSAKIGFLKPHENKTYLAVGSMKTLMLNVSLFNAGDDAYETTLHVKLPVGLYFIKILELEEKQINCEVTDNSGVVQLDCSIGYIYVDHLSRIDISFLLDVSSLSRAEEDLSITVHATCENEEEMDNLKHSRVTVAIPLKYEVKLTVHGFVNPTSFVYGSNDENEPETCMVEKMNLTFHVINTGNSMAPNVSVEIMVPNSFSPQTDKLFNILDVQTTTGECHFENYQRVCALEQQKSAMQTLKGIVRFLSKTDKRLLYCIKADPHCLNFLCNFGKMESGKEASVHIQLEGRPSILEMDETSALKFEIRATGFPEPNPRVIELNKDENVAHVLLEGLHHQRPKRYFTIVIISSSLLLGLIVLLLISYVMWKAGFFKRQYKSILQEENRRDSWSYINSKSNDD

The nature of assay [8]: calorie-restriction mimetic ROS inhibitors, yeast – validation compound set, pilot screen (AID 2706;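 active = superoxide response below 65% of plate, a cut near 3 SD across the whole screen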;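 also: yeast exposed to compound for one week at 30 degrees C before staining; 100% = mean of all compound wells on the same plate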). The settings on record: S. cerevisiae aging, superoxide DHE fluorescence; at 10 µM, stronger effect = lower value.
In assay [9] the target is Beta-adrenergic receptor kinase 1 (Homo sapiens) (UniProt P25098). The assay can be described thus: GRK2 binders displacing RNA aptamer, biochemical, validation, human GRK2, bead flow cytometry (AID 488806;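 active = aptamer binding inhibition above 30%, about 3 SD of noise from non-fluorescent compounds; inactive = inhibition at or below 30%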). As to conditions: bead-bound GRK2, FAM-aptamer displacement, at 10 µM, stronger effect = higher value.
Beta-adrenergic receptor kinase 1 (Homo sapiens), sequence (P25098 whole entry, looked up): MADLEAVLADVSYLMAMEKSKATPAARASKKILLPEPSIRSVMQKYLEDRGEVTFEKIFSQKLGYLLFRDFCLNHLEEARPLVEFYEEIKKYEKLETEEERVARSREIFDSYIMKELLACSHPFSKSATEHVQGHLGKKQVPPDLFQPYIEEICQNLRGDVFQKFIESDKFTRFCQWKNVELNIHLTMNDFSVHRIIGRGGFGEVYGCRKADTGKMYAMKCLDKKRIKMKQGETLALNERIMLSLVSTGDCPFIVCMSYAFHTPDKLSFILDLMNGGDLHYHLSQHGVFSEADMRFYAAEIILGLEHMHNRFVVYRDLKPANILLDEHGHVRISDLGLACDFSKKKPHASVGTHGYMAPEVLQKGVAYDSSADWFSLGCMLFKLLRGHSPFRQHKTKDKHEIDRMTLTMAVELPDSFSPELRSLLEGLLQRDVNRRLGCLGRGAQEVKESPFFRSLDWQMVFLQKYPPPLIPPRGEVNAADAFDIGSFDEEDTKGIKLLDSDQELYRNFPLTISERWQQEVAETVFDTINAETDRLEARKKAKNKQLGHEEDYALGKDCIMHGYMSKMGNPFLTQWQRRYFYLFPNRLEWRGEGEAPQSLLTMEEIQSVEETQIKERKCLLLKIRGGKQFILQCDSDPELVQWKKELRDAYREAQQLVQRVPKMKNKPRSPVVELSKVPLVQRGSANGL
Assay [10] deals with AP-2 complex subunit beta (Homo sapiens) (UniProt P63010). As to the kind of experiment: beta-arrestin/AP2 interaction blockers – biochemical, validation set, GST-AP2 beads, flow cytometry, pilot screen (AID 504541;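 active = inhibition above 54%, about 3 SD of non-fluorescent compounds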;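 also: AP2 carries R879A mutation and is captured from E. coli lysate; bead-bound FITC arrestin peptide fluorescence measuring arrestin peptide binding to AP2; 0% = DMSO wells and 100% = excess unlabeled arrestin peptide control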). The settings on record: FITC arrestin peptide, at 10 µM, stronger effect = higher value, AP2 beta2 appendage fragment, R879A mutant.
AP-2 complex subunit beta (Homo sapiens), sequence (P63010 whole entry, looked up, the tested form may be a part, one chain of several): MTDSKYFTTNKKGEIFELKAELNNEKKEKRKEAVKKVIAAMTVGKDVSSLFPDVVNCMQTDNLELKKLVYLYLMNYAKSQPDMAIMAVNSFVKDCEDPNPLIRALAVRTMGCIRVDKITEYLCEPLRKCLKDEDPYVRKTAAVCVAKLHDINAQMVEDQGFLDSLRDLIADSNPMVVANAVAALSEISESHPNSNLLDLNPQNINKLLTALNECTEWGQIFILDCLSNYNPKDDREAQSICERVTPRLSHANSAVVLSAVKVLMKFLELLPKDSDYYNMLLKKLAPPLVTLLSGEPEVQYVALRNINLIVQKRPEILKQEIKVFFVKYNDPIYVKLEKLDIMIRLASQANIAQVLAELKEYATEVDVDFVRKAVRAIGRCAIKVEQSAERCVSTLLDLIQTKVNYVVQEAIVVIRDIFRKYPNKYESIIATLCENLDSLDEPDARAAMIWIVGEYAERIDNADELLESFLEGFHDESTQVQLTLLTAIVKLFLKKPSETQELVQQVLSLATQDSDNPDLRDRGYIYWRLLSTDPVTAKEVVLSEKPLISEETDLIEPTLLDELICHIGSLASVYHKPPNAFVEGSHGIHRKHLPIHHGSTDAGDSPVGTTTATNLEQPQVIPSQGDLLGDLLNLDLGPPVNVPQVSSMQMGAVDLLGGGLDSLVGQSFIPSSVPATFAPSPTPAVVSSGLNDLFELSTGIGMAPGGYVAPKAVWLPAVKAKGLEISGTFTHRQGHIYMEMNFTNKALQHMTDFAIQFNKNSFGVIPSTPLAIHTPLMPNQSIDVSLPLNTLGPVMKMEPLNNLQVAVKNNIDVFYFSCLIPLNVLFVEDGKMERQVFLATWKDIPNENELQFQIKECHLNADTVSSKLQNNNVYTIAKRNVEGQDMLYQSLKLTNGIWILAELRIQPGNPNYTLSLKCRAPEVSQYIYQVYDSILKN
A short description of assay [11]: cytosolic pH regulators acting via V-ATPase – S. cerevisiae, pHLuorin, HTS validation (AID 504600; in the data active = response above about 15%;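 also: plate controls were DMSO for no effect and reference compound for full effect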). As to conditions: V-ATPase proton transport, at 10 µM, stronger effect = higher value.
Assay [12] concerns anti-desmoglein-3 scFv antibody binding to human DSG3. The assay can be described thus: blockers of pathogenic pemphigus antibody–desmoglein-3 binding – biochemical, validation compound set, bead-based, flow cytometry, pilot screen (AID 588368;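 active = binding below the plate cutoff, the plate median minus 3 SD, with a reading above zero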;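 also: signal is the median channel fluorescence of bead-bound GFP antibody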). As to conditions: Protein G beads, DSG3-Fc, scFv-GFP binding, at 10 µM, stronger effect = lower value.
Assay [13] can be described thus: Nile Red efflux blockade in pump-expressing yeast – validation compound set, multiplex, phenotypic, pilot screen (AID 588506;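 active = efflux inhibition above 0.42, the validation set average plus 4 SD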;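 also: Nile Red retained in cells so higher fluorescence means more efflux inhibition; 0 = negative control wells and 1 = enniatin B 25 µM full block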). As to conditions: S. cerevisiae pump-expressing triplex, Nile Red efflux flow cytometry; at 10 µM; stronger effect = higher value; the pumps come from Candida albicans.
Assay [14] addresses ATP-binding cassette sub-family B member 6 (Homo sapiens) (UniProt Q9NP58). As to the kind of experiment: blockers of ABCB6-driven porphyrin uptake – K562-ABCB6 cells, flow cytometry, validation set, pilot screen (AID 588550).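 Also: 0% = DMSO wells and 100% = benzethonium chloride 70 µM positive control.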 The settings on record: K562-ABCB6 porphyrin accumulation, 1 h, at 10 µM, stronger effect = higher value.
Assay [15] can be described thus: AML differentiation inducers, ER-HoxA9 marrow cells – cell-based, GFP/MAC1 double positive, flow cytometry, validation set, primary screen (AID 588685;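 active = differentiation response of at least 50%, scaled between solvent and reference control, from cells with both markers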;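 also: compound exposure lasts four days before antibody staining and flow analysis; 0% = DMSO wells and 100% = 5 µM fulvestrant positive control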). The settings on record: stronger effect = higher value, normalized: vehicle 0, fulvestrant 100.

Experimental findings from PubChem BioAssay are described below.

Records with an inconclusive call do not appear. The source made the active and inactive calls.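 The calls were made as follows, unless noted: active = inhibition above the screen-wide mean plus 3 SD, about 51%; inactive = the rest.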

Usually inhibition stands for the drop in the measured response relative to a control, in per cent.

ATP-binding cassette sub-family B member 6 (Homo sapiens), sequence (Q9NP58 whole entry, looked up): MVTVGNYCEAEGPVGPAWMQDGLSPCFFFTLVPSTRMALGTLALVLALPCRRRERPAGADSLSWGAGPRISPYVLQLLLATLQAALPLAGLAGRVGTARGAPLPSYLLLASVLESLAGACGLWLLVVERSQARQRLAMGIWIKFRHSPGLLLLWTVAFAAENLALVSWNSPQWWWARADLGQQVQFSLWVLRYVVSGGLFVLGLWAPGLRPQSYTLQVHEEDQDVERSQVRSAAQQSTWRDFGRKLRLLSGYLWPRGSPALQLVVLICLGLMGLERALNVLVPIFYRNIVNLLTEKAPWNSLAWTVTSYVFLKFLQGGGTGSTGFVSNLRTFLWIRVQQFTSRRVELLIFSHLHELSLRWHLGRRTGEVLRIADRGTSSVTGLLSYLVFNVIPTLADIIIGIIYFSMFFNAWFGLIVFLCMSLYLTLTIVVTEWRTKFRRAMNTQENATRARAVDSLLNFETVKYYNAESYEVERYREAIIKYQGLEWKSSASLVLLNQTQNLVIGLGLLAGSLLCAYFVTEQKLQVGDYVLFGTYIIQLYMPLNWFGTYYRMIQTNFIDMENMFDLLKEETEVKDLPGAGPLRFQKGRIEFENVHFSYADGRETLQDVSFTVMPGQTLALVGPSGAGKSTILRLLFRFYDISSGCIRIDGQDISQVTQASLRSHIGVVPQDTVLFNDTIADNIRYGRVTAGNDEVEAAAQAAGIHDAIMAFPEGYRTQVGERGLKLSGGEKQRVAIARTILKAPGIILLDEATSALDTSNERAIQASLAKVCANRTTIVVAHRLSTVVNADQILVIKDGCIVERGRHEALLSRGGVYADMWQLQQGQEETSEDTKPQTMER

`O=C(CCCCC(=O)NC1CCCC1)NC1CCCC1`: the percent of DMSO control GFP in assay [1] is 96.8% (inactive). For the same compound, the GFP response vs DMSO is 102% (inactive) in [2] and 95.4% (inactive) in [4]. The percent response of DMSO control in assay [3] is 105% (inactive). For the same compound, the GFP response, % of DMSO in assay [5] is 93.7% (inactive). This compound also registered a double positive events in assay [6] of 53.7%. For the same compound, the vesicle binding response in [6] is 181% (inactive). The inhibition in [7] was 10% (inactive); in [10], 3.46% (inactive); in [14], 6% (inactive). Besides, the superoxide response (% of plate) in [8] was 103% (inactive). Moreover, the aptamer binding inhibition in assay [9] was 0% (inactive). In addition, the response in assay [11] is 3.11% (inactive). Besides, in assay [12], the binding (% of control) was 102% (inactive). For the same compound, in assay [13], the efflux inhibition (fraction of control) was 0.29 (inactive). Also, the differentiation response in assay [15] is -11.5% (inactive).
Take `Cc1ccccc1OCCSc1nc2ncnc(N)c2[nH]1`: in assay [1], the percent of DMSO control GFP was 97.3% (inactive). For the same compound, the GFP response vs DMSO in assay [2] is 105% (inactive); in assay [4] it was 99.4% (inactive). For the same compound, the percent response of DMSO control in assay [3] is 104% (inactive). Besides, the GFP response, % of DMSO in assay [5] is 103% (inactive). The double positive events in assay [6] is 51.9%. The vesicle binding response in assay [6] was 163% (inactive). In addition, the inhibition in assay [7] is 8.15% (inactive); in [10], -6.91% (inactive); in assay [14] it was 1% (inactive). In addition, the superoxide response (% of plate) in [8] was 97.8% (inactive). In assay [9], the aptamer binding inhibition is 2% (inactive). Also, the response in assay [11] was 3.1% (inactive). Besides, the binding (% of control) in assay [12] is 96.7% (inactive). Further, the efflux inhibition (fraction of control) in assay [13] is 0.06 (inactive). The differentiation response in [15] is -8.27% (inactive).
As for `Cc1ccc(C(CC(=O)NCc2ccco2)c2ccc(OC(C)C)cc2)cc1` (stereo not given), the percent of DMSO control GFP in assay [1] was 99.8% (inactive). The figures for the GFP response vs DMSO in assay [2] and in assay [4] were 106% (inactive) and 103% (inactive), respectively. Moreover, in [3], the percent response of DMSO control was 96.9% (inactive). For the same compound, the GFP response, % of DMSO in [5] is 96.9% (inactive). In addition, the double positive events in [6] turned out to be 60.4%. The vesicle binding response in assay [6] is 165% (inactive). The figures for the inhibition in assay [7], in assay [10] and in [14] were -138% (inactive), 37.9% (inactive) and 12% (inactive), respectively. In [8], the superoxide response (% of plate) was 103% (inactive). Also, in [9], the aptamer binding inhibition was 2% (inactive). Moreover, the response in assay [11] was -2.51% (inactive). In addition, in [12], the binding (% of control) is 97.7% (inactive). Also, in [13], the efflux inhibition (fraction of control) was 0.67 (active). The differentiation response in assay [15] was -6.66% (inactive).
For the compound `O=C(O)CC(O)C(=O)O` (stereo not given), the percent of DMSO control GFP in [1] is 101% (inactive). Moreover, the GFP response vs DMSO in [2] is 106% (inactive); in [4] it was 104% (inactive). In addition, the percent response of DMSO control in assay [3] is 103% (inactive). For the same compound, the GFP response, % of DMSO in assay [5] is 99.6% (inactive). The double positive events in [6] was found to be 62.1%. Moreover, the vesicle binding response in assay [6] was 146% (inactive). For the same compound, the results for the inhibition in assay [7], in assay [10] and in assay [14] were 10.9% (inactive), 1.04% (inactive) and 14% (inactive), respectively. Besides, in [8], the superoxide response (% of plate) is 95.8% (inactive). Also, the aptamer binding inhibition in [9] was 3% (inactive). Further, the response in [11] was -1.46% (inactive). Also, the binding (% of control) in assay [12] is 99.3% (inactive). Also, in assay [13], the efflux inhibition (fraction of control) was 0.1 (inactive). For the same compound, in assay [15], the differentiation response was 1.41% (inactive).
Consider `CCOC(=O)c1oc2cc(OCC(N)=O)ccc2c(=O)c1-c1ccc(OC)c(OC)c1`, for which the percent of DMSO control GFP in assay [1] is 109% (inactive). The GFP response vs DMSO in assay [2] is 97.9% (inactive); in assay [4] it was 94.3% (inactive). Further, the percent response of DMSO control in [3] is 107% (inactive). Further, the GFP response, % of DMSO in assay [5] is 101% (inactive). For the same compound, in assay [6], the double positive events came out at 62.1%. Besides, the vesicle binding response in assay [6] is 207% (inactive). Also, the inhibition in assay [7] is 24.9% (inactive); in assay [10], 2.96% (inactive); in assay [14], 8% (inactive). Besides, the superoxide response (% of plate) in assay [8] was 90.1% (inactive). Also, the aptamer binding inhibition in assay [9] is 1% (inactive). The response in assay [11] is -0.67% (inactive). The binding (% of control) in [12] is 100% (inactive). Besides, in assay [13], the efflux inhibition (fraction of control) was -0.01 (inactive). Besides, in assay [15], the differentiation response was -18% (inactive).
